Values joined by “and” are separate entries in the source; they are usually repeats but may differ in a detail not shown here. Equal values may be shown once. Inconclusive results are not listed. Active and inactive are the calls of the source. Unless noted, calls follow the shape of the dose curve; as a rule, active = well fitted curve in the direction sought with a large enough effect in the repeat runs; inconclusive = weak or mixed curves; inactive = no such curve, though single readings can be large; an effect the other way counts as inactive or inconclusive.
Legend:
[1] = qHTS assay to identify small molecule antagonists of the retinoid acid receptor (RAR) signaling pathway - cell viability counter screen (AID 1159551); also: nearly all actives have a fitted effect of over 35% in size
Summary of the method: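 ATP-based viability, C3RL4 cells, 6 h at 37 C with 1 uM final retinol co-added after compound; luminescence read 30 min post CellTiter-Glo, RT.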

[2] = qHTS assay to identify small molecule antagonists of the retinoic acid receptor (RAR) signaling pathway (AID 1159552; also: nearly all actives have a fitted effect of over 50% in size; also: potency is read from the fitted curve at half-maximal effect)
Summary of the method: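 Luminescence from a RARE luciferase reporter in C3RL4 cells served as read-out. Cells received compounds together with 1 uM final retinol and incubated 6 hr at 37 C before detection reagent was added for 30 min at room temperature.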

[3] = qHTS assay to identify small molecule agonists of the retinoic acid receptor (RAR) signaling pathway (AID 1159553); also: potency is read from the fitted curve at half-maximal effect
Summary of the method: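 Quantitative high-throughput format: the Tox21 10K library was tested on C3RL4 RARE-luciferase cells for 6 hr at 37 C and 5% CO2, with luminescence measured after a 30 min room-temperature reagent step.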

[4] = qHTS assay to identify small molecule antagonists of the estrogen related receptor (ERR) signaling pathway - cell viability counter screen (AID 1224818);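 also: series mostly up to about 46 µM; viability measured after 17.5 h of compound exposure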
Summary of the method: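 Quantitative high-throughput viability counter screen in ERR cells. Compounds (DMSO) incubated 17.5 h at 37 C; read-out was CellTiter-Fluor fluorescence.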

[5] = qHTS assay to identify small molecule antagonists of the estrogen related receptor (ERR) signaling pathway (AID 1224819; also: nearly all actives have a fitted effect of over 50% in size; also: potency is read from the fitted curve at half-maximal effect)
Summary of the method: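 ERR reporter cell line (NTP) plated at 2,000 cells/well, settled 6 h at 37C/5% CO2, then exposed to LOPAC compounds for 18 h at 37C. One-Glo luciferase luminescence read after 30 min at room temperature.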

[6] = qHTS assay to identify small molecule agonists of the estrogen related receptor (ERR) signaling pathway (AID 1224820)
Summary of the method: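 After 6 h plating (2,000 cells/well) and 18 h compound treatment at 37 C, ERR cells were lysed with One-Glo and luminescence read after 30 min at room temperature.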

[7] = tested on: estrogen-related receptor alpha (ERRalpha) with PGC-1alpha coactivator, human; assay: qHTS assay to identify small molecule antagonists of the estrogen related receptor signaling pathway with the pleiotropic PPARgamma coactivator (PGC) (AID 1224821; calls by dose curve; also: nearly all actives have a fitted effect of over 50% in size; also: potency is read from the fitted curve at half-maximal effect)
Summary of the method: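 Luminescence from One-Glo luciferase reagent (30 min, room temperature) measured after 18 h compound treatment at 37 °C. Cells carry the PGC/ERR reporter and were seeded 6 h prior to dosing.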

[8] = qHTS assay to identify small molecule antagonists of the estrogen related receptor signaling pathway with the pleiotropic PPARgamma coactivator (PGC) cell viability counter screen (AID 1224822; also: series mostly up to about 46 µM)
Summary of the method: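 Cytotoxicity in the PGC/ERR cell line is assessed with CellTiter-Fluor, read as fluorescence intensity 30 min after reagent addition, following 17.5 h compound treatment at 37 C.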

[9] = qHTS assay to identify small molecule agonists of the estrogen related receptor signaling pathway with the pleiotropic PPARgamma coactivator (PGC) (AID 1224823)
Summary of the method: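 Luminescence from One-Glo reagent (30 min, room temperature) was read after 18 h compound treatment at 37 C of PGC/ERR cells plated 6 h beforehand; compounds delivered in DMSO by pin tool.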

[10] = qHTS assay to identify small molecule antagonists of the estrogen related receptor (ERR) signaling pathway from Tox21 library - cell viability counter screen (AID 1224834); also: nearly all actives have a fitted effect of over 30% in size; also: potency is read from the fitted curve at half-maximal effect
Summary of the method: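 Compounds in DMSO were pinned onto ERR cells that had been incubated for 6 h, and the plates were held at 37 C for 17.5 h. CellTiter-Fluor reagent was then added and fluorescence was measured after 30 min.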

[11] = target: Luciferin 4-monooxygenase (Photinus pyralis) (UniProt P08659); assay: qHTS assay to identify small molecule inhibitors of firefly luciferase (AID 1224835); also: series mostly up to about 120 µM; nearly all actives have a fitted effect of over 25% in size
Summary of the method: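 Biochemical qHTS: compounds run as interplate titrations against purified firefly enzyme, with D-luciferin and ATP each at its KM concentration. Light output recorded by CCD imaging.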

[12] = qHTS assay to identify small molecule agonists of the constitutive androstane receptor (CAR) signaling pathway - cell viability counter screen (AID 1224836); also: nearly all actives have a fitted effect of over 45% in size; also: potency is read from the fitted curve at half-maximal effect
Summary of the method: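 Viability read-out: CellTiter-Fluor fluorescence after 23 h compound exposure at 37 C/5% CO2 in double-stable HepG2-CYP2B6-hCAR cells, with PK11195 present at 0.75 uM final; compounds tested in 15-point titration.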

[13] = qHTS assay to identify small molecule antagonists of the constitutive androstane receptor (CAR) signaling pathway - cell viability counter screen (AID 1224837); also: nearly all actives have a fitted effect of over 45% in size; also: potency is read from the fitted curve at half-maximal effect
Summary of the method: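 Cells are seeded, rested 4 hr at 37 C/5% CO2, dosed with compound (15-point series) and 50 nM CITCO, incubated a further 23 hr, and then CellTiter-Fluor reagent is added before fluorescence is read. The line is HepG2 with stable hCAR and CYP2B6-2.2kb.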

[14] = target: Nuclear receptor subfamily 1 group I member 3 (Homo sapiens) (UniProt Q14994); assay: qHTS assay to identify small molecule antagonists of the constitutive androstane receptor (CAR) signaling pathway (AID 1224838);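 also: HepG2 cells stably expressing hCAR with CYP2B6 luciferase reporter stimulated by CITCO; nearly all actives have a fitted effect of over 40% in size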; also: potency is read from the fitted curve at half-maximal effect
Summary of the method: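 Luminescence from a CYP2B6-2.2kb promoter reporter in hCAR-expressing HepG2 cells reflects CAR signaling. Cells received compounds at 15 concentrations and 50 nM CITCO (final), then incubated 24 h at 37 C/5% CO2.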

[15] = target: Nuclear receptor subfamily 1 group I member 3 (Homo sapiens) (UniProt Q14994); assay: qHTS assay to identify small molecule agonists of the constitutive androstane receptor (CAR) signaling pathway (AID 1224839);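 also: HepG2 cells stably carrying human CAR and a CYP2B6 luciferase reporter; series mostly up to about 92 µM; nearly all actives have a fitted effect of over 15% in size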
Summary of the method: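 Luminescence read-out (ONE-Glo, 30 min, room temperature) from double-stable HepG2-CYP2B6-hCAR cells exposed 24 h to 15-point compound series in presence of 0.75 uM PK11195 final.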

[16] = qHTS assay to identify small molecule antagonists of the estrogen related receptor signaling pathway with the pleiotropic PPARgamma coactivator (PGC) from Tox21 10K library (AID 1224841; call rule not given here; also: potency is read from the fitted curve at half-maximal effect; actives are mostly falling curves and most rising ones were filed inactive; nearly all actives have a fitted effect of over 50% in size)
Summary of the method: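 Cells stably carrying the PGC/ERR reporter, seeded at 2,000 per well, received pin-transferred compounds 6 h post-plating. Exposure lasted 18 h at 37 C. Signal: One-Glo luminescence.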

[17] = qHTS assay to identify small molecule agonists of the estrogen related receptor signaling pathway with the pleiotropic PPARgamma coactivator (PGC) from Tox21 10K library (AID 1224842); also: nearly all actives have a fitted effect of over 15% in size
Summary of the method: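 PGC/ERR reporter cell line, 2,000 cells per well, incubated 6 h at 37 C before 23 nL compound in DMSO was added. After 18 h at 37 C, One-Glo luminescence read following 30 min at room temperature.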

[18] = target: Thyrotropin receptor (Homo sapiens) (UniProt P16473); assay: qHTS assay to identify small molecule agonists of the thyroid stimulating hormone receptor (TSHR) signaling pathway (AID 1224843; calls by dose curve; also: nearly all actives have a fitted effect of over 45% in size; also: potency is read from the fitted curve at half-maximal effect)
Summary of the method: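 Agonist-mode screen: TSHR HEK293 cells received test chemicals for half an hour at room temperature, then HTRF cAMP detection reagents for one hour prior to fluorescence measurement. Each chemical ran as a 15-concentration series, triplicated.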

[19] = qHTS assay to identify small molecule agonists of the RXR signaling pathway - cell viability counter screen (AID 1159529)
Summary of the method: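 Luminescence from CellTiter-Glo (30 min, RT) measured viability in the same wells as the beta-lactamase reporter readout. Cells: GeneBLAzer RXR-alpha HEK 293T, 2% charcoal-stripped FBS. Compound exposure 16 hr, 37 C.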

[20] = qHTS assay to identify small molecule antagonists of the estrogen related receptor signaling pathway with the pleiotropic PPARgamma coactivator (PGC) from Tox21 10K library - cell viability counter screen (AID 1224840; active = well fitted cell-killing curve with a large enough effect in the repeat runs, not every such curve was filed as active; also: nearly all actives have a fitted effect of over 40% in size; also: potency is read from the fitted curve at half-maximal effect)
Summary of the method: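 Cell viability is measured by CellTiter-Fluor fluorescence in PGC/ERR cells that receive compounds after a 6-hour attachment period and are then incubated 17.5 hours at 37 C.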

Measured: Potency

Thyrotropin receptor (Homo sapiens), sequence (P16473 whole entry, looked up): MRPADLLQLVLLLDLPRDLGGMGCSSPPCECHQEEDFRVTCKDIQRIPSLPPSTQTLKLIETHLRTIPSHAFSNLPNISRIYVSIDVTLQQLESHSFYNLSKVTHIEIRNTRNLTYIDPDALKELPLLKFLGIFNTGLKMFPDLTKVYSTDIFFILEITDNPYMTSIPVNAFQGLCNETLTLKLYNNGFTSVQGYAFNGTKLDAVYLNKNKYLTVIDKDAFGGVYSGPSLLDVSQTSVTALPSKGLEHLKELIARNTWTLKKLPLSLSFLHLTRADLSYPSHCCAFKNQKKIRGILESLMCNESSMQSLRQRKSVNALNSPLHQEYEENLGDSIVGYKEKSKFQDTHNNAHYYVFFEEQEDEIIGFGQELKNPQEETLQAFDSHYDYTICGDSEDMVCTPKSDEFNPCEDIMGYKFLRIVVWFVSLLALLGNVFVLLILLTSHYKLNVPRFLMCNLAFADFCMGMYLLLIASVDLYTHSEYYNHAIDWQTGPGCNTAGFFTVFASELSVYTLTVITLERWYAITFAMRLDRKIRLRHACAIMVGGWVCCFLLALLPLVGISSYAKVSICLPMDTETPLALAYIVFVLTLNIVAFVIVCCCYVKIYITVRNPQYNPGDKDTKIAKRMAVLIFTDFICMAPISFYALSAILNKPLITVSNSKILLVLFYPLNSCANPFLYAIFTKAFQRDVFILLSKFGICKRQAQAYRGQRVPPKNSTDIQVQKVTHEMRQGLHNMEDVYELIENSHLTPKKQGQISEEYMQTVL
Luciferin 4-monooxygenase (Photinus pyralis), sequence (P08659 whole entry, looked up): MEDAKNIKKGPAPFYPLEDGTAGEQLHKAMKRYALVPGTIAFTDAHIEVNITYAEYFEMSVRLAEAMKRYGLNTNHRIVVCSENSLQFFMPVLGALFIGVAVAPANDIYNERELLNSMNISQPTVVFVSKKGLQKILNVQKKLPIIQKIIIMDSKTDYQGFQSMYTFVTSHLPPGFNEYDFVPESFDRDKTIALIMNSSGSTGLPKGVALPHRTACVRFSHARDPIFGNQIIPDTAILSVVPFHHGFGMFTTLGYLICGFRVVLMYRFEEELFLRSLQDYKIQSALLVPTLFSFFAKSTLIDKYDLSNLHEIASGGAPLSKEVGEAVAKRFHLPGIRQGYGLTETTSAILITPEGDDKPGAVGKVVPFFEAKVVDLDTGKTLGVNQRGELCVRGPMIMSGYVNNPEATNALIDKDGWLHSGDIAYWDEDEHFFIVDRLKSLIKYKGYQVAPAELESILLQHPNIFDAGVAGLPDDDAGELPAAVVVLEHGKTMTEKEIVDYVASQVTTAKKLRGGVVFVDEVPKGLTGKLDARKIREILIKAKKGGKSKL
Nuclear receptor subfamily 1 group I member 3 (Homo sapiens), sequence (Q14994 whole entry, looked up): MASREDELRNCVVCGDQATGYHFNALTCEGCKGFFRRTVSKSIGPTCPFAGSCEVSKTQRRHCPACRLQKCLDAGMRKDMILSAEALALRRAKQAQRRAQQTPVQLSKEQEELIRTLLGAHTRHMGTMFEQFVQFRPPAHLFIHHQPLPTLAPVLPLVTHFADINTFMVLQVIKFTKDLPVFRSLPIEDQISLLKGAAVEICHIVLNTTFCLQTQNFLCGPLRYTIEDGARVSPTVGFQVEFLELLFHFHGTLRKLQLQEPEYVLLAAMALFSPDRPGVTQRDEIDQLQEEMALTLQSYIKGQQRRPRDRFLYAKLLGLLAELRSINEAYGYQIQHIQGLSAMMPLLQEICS

COCCCC/C(=N\OCCN)c1ccc(C(F)(F)F)cc1
active: [2] 23.7 µM | [16] 2.98 µM
not listed: [19] | [20]
inactive: all other assays above

On1ccccc1=S
active: [19] 2.43 µM | [10] 1.71 µM | [12] 1.21 µM | [13] 0.762 µM | [20] 0.605 µM | [16] 3.4 µM
inactive: [17]

Cc1ccc(O)c2ncccc12
inactive: [1] | [2] | [11] | [15] | [17] | [18]
active: [10] 16.8 µM | [13] 11.9 µM | [14] 13.3 µM

CCCCCCCCOc1ccccc1C(=O)Nc1ccc(C(=O)OCC[N+](C)(CC)CC)cc1
inactive: [3] | [11] | [12] | [13] | [14] | [15] | [20]
active: [19] 10.7 µM

CC(=O)N1CCN(c2ccc(OC[C@H]3CO[C@](Cn4ccnc4)(c4ccc(Cl)cc4Cl)O3)cc2)CC1
inactive: [6] | [9] | [11] | [14] | [17]
active: [19] 17.4 µM | [5] 9.08 µM | [7] 29.8 µM | [10] 27.3 µM | [12] 48.6 µM | [13] 48.6 µM | [20] 24.3 µM | [16] 27.3 µM

CC(C)(C)c1ccc(C(=O)CCCN2CCC(OC(c3ccccc3)c3ccccc3)CC2)cc1
active: [19] 15.1 µM | [10] 23.7 µM | [12] 29.8 µM | [13] 29.8 µM | [20] 29.8 µM | [18] 11.9 µM
inactive: [15]

CCCCCOc1ccccc1/C(=C\SC)n1ccnc1
active: [3] 33.5 µM | [10] 29.8 µM | [16] 15 µM | [18] 21.1 µM
inactive: [1] | [2] | [11] | [12] | [13] | [20] | [17]

Oc1ccc2cc(SSc3ccc4cc(O)ccc4c3)ccc2c1
active: [2] 7.7 µM and 12.2 µM

CCCCCCCCn1sc(Cl)c(Cl)c1=O
active: [2] 27.3 µM

OCc1c[nH]c2ccccc12
inactive: [4] | [6] | [7] | [8] | [9]

CCN(CC)CCCC(C)Nc1c2ccc(Cl)cc2nc2ccc(OC)cc12 (centres undefined)
inactive: [4] | [6] | [9]
active: [7] 16.8 µM
